{"source": "paper PMC11006913", "assay_in_all_cases": "PBM; 200 nM protein, PBS", "settings_in_all_cases": "dsDNA, one strand shown", "key": {"PRRX1 [1]": {"target": "PRRX1 (Homo sapiens, UniProt P54821 80-166, F113S)", "sequence (P54821 80-166 F113S)": "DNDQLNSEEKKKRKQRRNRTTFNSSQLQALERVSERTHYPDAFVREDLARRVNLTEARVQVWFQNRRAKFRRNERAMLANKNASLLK"}, "MSX2": {"target": "MSX2 (Homo sapiens, UniProt P35548 130-214, R199I)", "sequence (P35548 130-214 R199I)": "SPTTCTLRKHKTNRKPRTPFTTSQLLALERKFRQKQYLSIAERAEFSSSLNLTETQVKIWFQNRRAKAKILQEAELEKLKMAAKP"}, "SHOX": {"target": "SHOX (Homo sapiens, UniProt O15266 103-189, R173C)", "sequence (O15266 103-189 R173C)": "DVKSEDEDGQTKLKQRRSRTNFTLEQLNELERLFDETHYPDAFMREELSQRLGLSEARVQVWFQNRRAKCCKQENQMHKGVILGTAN"}, "ALX3 [2]": {"target": "ALX3 (Homo sapiens, UniProt O95076 139-225, L168V)", "sequence (O95076 139-225 L168V)": "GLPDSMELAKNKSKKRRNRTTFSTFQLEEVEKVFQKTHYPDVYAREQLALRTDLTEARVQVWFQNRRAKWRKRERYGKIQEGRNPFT"}, "PAX4": {"target": "T1, PAX4 (Homo sapiens, UniProt O43316 9-242, R227W)", "T1 sequence": "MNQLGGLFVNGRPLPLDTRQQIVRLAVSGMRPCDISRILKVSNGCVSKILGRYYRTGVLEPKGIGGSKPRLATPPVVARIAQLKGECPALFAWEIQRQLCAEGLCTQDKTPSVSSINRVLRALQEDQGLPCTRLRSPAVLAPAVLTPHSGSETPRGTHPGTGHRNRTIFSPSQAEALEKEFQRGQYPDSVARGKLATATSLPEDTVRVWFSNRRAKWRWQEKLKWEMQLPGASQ"}, "PRRX1 [3]": {"target": "PRRX1 (Homo sapiens, UniProt P54821 80-166)", "sequence (P54821 80-166)": "as the sequence (P54821 80-166 F113S) above, with S34F counted along it"}, "HOXA2 [4]": {"target": "HOXA2 (Homo sapiens, UniProt O43364 129-215, R185T)", "sequence (O43364 129-215 R185T)": "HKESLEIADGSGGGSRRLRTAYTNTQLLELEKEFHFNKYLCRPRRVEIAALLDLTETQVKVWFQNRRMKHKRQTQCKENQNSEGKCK"}, "HOXA2 [5]": {"target": "HOXA2 (Homo sapiens, UniProt O43364 129-215, R185K)", "sequence (O43364 129-215 R185K)": "as the sequence (O43364 129-215 R185T) above, with T57K counted along it"}, "HOXA2 [6]": {"target": "HOXA2 (Homo sapiens, UniProt O43364 129-215, Y150S)", "sequence (O43364 129-215 Y150S)": "as the sequence (O43364 129-215 R185T) above, with Y22S, T57R counted along it"}, "HOXA2 [7]": {"target": "HOXA2 (Homo sapiens, UniProt O43364 129-215)", "sequence (O43364 129-215)": "as the sequence (O43364 129-215 R185T) above, with T57R counted along it"}, "ALX1 [8]": {"target": "ALX1 (Homo sapiens, UniProt Q15699 118-204, L144V)", "sequence (Q15699 118-204 L144V)": "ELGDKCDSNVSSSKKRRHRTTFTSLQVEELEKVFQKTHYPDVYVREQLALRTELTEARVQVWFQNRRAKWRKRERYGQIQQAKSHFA"}, "ALX3 [9]": {"target": "ALX3 (Homo sapiens, UniProt O95076 139-225, N203Q)", "sequence (O95076 139-225 N203Q)": "as the sequence (O95076 139-225 L168V) above, with V30L, N65Q counted along it"}, "PITX2": {"target": "PITX2 (Homo sapiens, UniProt Q99697 72-157)"}, "ALX1 [10]": {"target": "ALX1 (Homo sapiens, UniProt Q15699 118-204, L144R)", "sequence (Q15699 118-204 L144R)": "as the sequence (Q15699 118-204 L144V) above, with V27R counted along it"}, "ALX3 [11]": {"target": "ALX3 (Homo sapiens, UniProt O95076 139-225)", "sequence (O95076 139-225)": "as the sequence (O95076 139-225 L168V) above, with V30L counted along it"}, "VAX1 [12]": {"target": "VAX1 (Homo sapiens, UniProt Q5SQQ9 86-172)", "sequence (Q5SQQ9 86-172)": "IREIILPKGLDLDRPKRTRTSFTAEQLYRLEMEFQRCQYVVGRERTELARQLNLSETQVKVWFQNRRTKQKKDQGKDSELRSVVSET"}, "ALX3 [13]": {"target": "ALX3 (Homo sapiens, UniProt O95076 139-225, L168Q)", "sequence (O95076 139-225 L168Q)": "as the sequence (O95076 139-225 L168V) above, with V30Q counted along it"}, "VAX1 [14]": {"target": "VAX1 (Homo sapiens, UniProt Q5SQQ9 86-172, T142I)", "sequence (Q5SQQ9 86-172 T142I)": "as the sequence (Q5SQQ9 86-172) above, with T57I counted along it"}, "ALX1 [15]": {"target": "ALX1 (Homo sapiens, UniProt Q15699 118-204)", "sequence (Q15699 118-204)": "as the sequence (Q15699 118-204 L144V) above, with V27L counted along it"}, "ALX3 [16]": {"target": "ALX3 (Homo sapiens, UniProt O95076 139-225, N203S)", "sequence (O95076 139-225 N203S)": "as the sequence (O95076 139-225 L168V) above, with V30L, N65S counted along it"}, "VAX1 [17]": {"target": "VAX1 (Homo sapiens, UniProt Q5SQQ9 86-172, K157R)", "sequence (Q5SQQ9 86-172 K157R)": "as the sequence (Q5SQQ9 86-172) above, with K72R counted along it"}, "HOXD13 [18]": {"target": "HOXD13 (Homo sapiens, UniProt P35453 263-343, T313R)", "sequence (P35453 263-343 T313R)": "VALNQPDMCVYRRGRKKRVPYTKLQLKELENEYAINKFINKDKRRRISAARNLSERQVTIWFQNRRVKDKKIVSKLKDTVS"}, "HOXD13 [19]": {"target": "HOXD13 (Homo sapiens, UniProt P35453 263-343)", "sequence (P35453 263-343)": "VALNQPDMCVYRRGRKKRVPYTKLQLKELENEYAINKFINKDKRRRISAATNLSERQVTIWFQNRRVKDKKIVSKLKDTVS"}, "HOXD13 [20]": {"target": "HOXD13 (Homo sapiens, UniProt P35453 263-343, T313A)", "sequence (P35453 263-343 T313A)": "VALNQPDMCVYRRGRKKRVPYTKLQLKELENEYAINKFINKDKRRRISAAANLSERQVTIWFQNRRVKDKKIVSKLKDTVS"}, "NKX2-6 [21]": {"target": "T2, NKX2-6 (Homo sapiens, UniProt A6NCS4 118-204)", "T2 sequence": "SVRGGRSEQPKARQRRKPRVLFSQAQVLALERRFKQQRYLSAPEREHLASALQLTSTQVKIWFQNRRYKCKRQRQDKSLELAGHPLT"}, "NKX2-6 [22]": {"target": "T3, NKX2-6 (Homo sapiens, UniProt A6NCS4 118-204, F151L)", "T3 sequence": "T2 sequence with F34L"}}, "note": "Positions count from the first letter of the chain named."}
{"sequence": "AATTATAG", "values": [{"measurement": "binding signal", "setting": "PRRX1 [1]", "result": "11.2 upbm affinity estimate (log intensity, higher = more binding, comparable within an allelic series)"}, {"measurement": "binding signal", "setting": "MSX2", "result": "12.2 upbm affinity estimate (log intensity, higher = more binding, comparable within an allelic series)"}, {"measurement": "binding signal", "setting": "SHOX", "result": "9.23 upbm affinity estimate (log intensity, higher = more binding, comparable within an allelic series)"}, {"measurement": "binding signal", "setting": "ALX3 [2]", "result": "9.73 upbm affinity estimate (log intensity, higher = more binding, comparable within an allelic series)"}, {"measurement": "binding signal", "setting": "PAX4", "result": "10.9 upbm affinity estimate (log intensity, higher = more binding, comparable within an allelic series)"}]}
{"sequence": "AGGTCTTG", "values": [{"measurement": "binding signal", "setting": "PRRX1 [1]", "result": "9.4 upbm affinity estimate (log intensity, higher = more binding, comparable within an allelic series)"}, {"measurement": "binding signal", "setting": "PRRX1 [3]", "result": "9.41 upbm affinity estimate (log intensity, higher = more binding, comparable within an allelic series)"}]}
{"sequence": "CTAGACCC", "values": [{"measurement": "binding signal", "setting": "PRRX1 [1]", "result": "9.44 upbm affinity estimate (log intensity, higher = more binding, comparable within an allelic series)"}, {"measurement": "binding signal", "setting": "PRRX1 [3]", "result": "9.31 upbm affinity estimate (log intensity, higher = more binding, comparable within an allelic series)"}]}
{"sequence": "ACGCCGGA", "values": [{"measurement": "binding signal", "setting": "PRRX1 [1]", "result": "9.29 upbm affinity estimate (log intensity, higher = more binding, comparable within an allelic series)"}, {"measurement": "binding signal", "setting": "HOXA2 [4]", "result": "7.08 upbm affinity estimate (log intensity, higher = more binding, comparable within an allelic series)"}, {"measurement": "binding signal", "setting": "HOXA2 [5]", "result": "10.3 upbm affinity estimate (log intensity, higher = more binding, comparable within an allelic series)"}, {"measurement": "binding signal", "setting": "HOXA2 [6]", "result": "10.5 upbm affinity estimate (log intensity, higher = more binding, comparable within an allelic series)"}, {"measurement": "binding signal", "setting": "PRRX1 [3]", "result": "9.34 upbm affinity estimate (log intensity, higher = more binding, comparable within an allelic series)"}, {"measurement": "binding signal", "setting": "HOXA2 [7]", "result": "7.28 upbm affinity estimate (log intensity, higher = more binding, comparable within an allelic series)"}]}
{"sequence": "CCGGCCAG", "values": [{"measurement": "binding signal", "setting": "PRRX1 [1]", "result": "8.97 upbm affinity estimate (log intensity, higher = more binding, comparable within an allelic series)"}, {"measurement": "binding signal", "setting": "HOXA2 [4]", "result": "7.26 upbm affinity estimate (log intensity, higher = more binding, comparable within an allelic series)"}, {"measurement": "binding signal", "setting": "ALX1 [8]", "result": "6.59 upbm affinity estimate (log intensity, higher = more binding, comparable within an allelic series)"}, {"measurement": "binding signal", "setting": "ALX3 [9]", "result": "7.68 upbm affinity estimate (log intensity, higher = more binding, comparable within an allelic series)"}, {"measurement": "binding signal", "setting": "PITX2", "result": "7.87 upbm affinity estimate (log intensity, higher = more binding, comparable within an allelic series)"}, {"measurement": "binding signal", "setting": "HOXA2 [5]", "result": "9.96 upbm affinity estimate (log intensity, higher = more binding, comparable within an allelic series)"}, {"measurement": "binding signal", "setting": "ALX1 [10]", "result": "6.61 upbm affinity estimate (log intensity, higher = more binding, comparable within an allelic series)"}, {"measurement": "binding signal", "setting": "ALX3 [11]", "result": "7.75 upbm affinity estimate (log intensity, higher = more binding, comparable within an allelic series)"}, {"measurement": "binding signal", "setting": "VAX1 [12]", "result": "6.85 upbm affinity estimate (log intensity, higher = more binding, comparable within an allelic series)"}, {"measurement": "binding signal", "setting": "ALX3 [13]", "result": "7.66 upbm affinity estimate (log intensity, higher = more binding, comparable within an allelic series)"}, {"measurement": "binding signal", "setting": "ALX3 [2]", "result": "7.61 upbm affinity estimate (log intensity, higher = more binding, comparable within an allelic series)"}, {"measurement": "binding signal", "setting": "VAX1 [14]", "result": "6.97 upbm affinity estimate (log intensity, higher = more binding, comparable within an allelic series)"}, {"measurement": "binding signal", "setting": "HOXA2 [6]", "result": "10.3 upbm affinity estimate (log intensity, higher = more binding, comparable within an allelic series)"}, {"measurement": "binding signal", "setting": "ALX1 [15]", "result": "6.55 upbm affinity estimate (log intensity, higher = more binding, comparable within an allelic series)"}, {"measurement": "binding signal", "setting": "ALX3 [16]", "result": "7.66 upbm affinity estimate (log intensity, higher = more binding, comparable within an allelic series)"}, {"measurement": "binding signal", "setting": "PRRX1 [3]", "result": "9.42 upbm affinity estimate (log intensity, higher = more binding, comparable within an allelic series)"}, {"measurement": "binding signal", "setting": "HOXA2 [7]", "result": "7.18 upbm affinity estimate (log intensity, higher = more binding, comparable within an allelic series)"}, {"measurement": "binding signal", "setting": "VAX1 [17]", "result": "6.86 upbm affinity estimate (log intensity, higher = more binding, comparable within an allelic series)"}]}
{"sequence": "CATAAATC", "values": [{"measurement": "binding signal", "setting": "PRRX1 [1]", "result": "10.2 upbm affinity estimate (log intensity, higher = more binding, comparable within an allelic series)"}, {"measurement": "binding signal", "setting": "HOXD13 [18]", "result": "10.7 upbm affinity estimate (log intensity, higher = more binding, comparable within an allelic series)"}, {"measurement": "binding signal", "setting": "HOXD13 [19]", "result": "11.8 upbm affinity estimate (log intensity, higher = more binding, comparable within an allelic series)"}, {"measurement": "binding signal", "setting": "HOXD13 [20]", "result": "11.5 upbm affinity estimate (log intensity, higher = more binding, comparable within an allelic series)"}, {"measurement": "binding signal", "setting": "PRRX1 [3]", "result": "11.5 upbm affinity estimate (log intensity, higher = more binding, comparable within an allelic series)"}]}
{"sequence": "ACTTTAAG", "values": [{"measurement": "binding signal", "setting": "PRRX1 [1]", "result": "10.1 upbm affinity estimate (log intensity, higher = more binding, comparable within an allelic series)"}, {"measurement": "binding signal", "setting": "NKX2-6 [21]", "result": "12.5 upbm affinity estimate (log intensity, higher = more binding, comparable within an allelic series)"}, {"measurement": "binding signal", "setting": "NKX2-6 [22]", "result": "10.3 upbm affinity estimate (log intensity, higher = more binding, comparable within an allelic series)"}, {"measurement": "binding signal", "setting": "PRRX1 [3]", "result": "10.8 upbm affinity estimate (log intensity, higher = more binding, comparable within an allelic series)"}]}
